The results in this text go back to PubChem BioAssay AID1347074 (Center for Chemical Genomics, University of Michigan, 2019).

Screen size: about 47,000 compounds; about 2,800 (6%) were called active. The list comes from a sample in which actives are over-represented; it also holds similar structures and randomly drawn compounds. Values without a mark were called inactive. Cut-off read from the data, not from the text of the source: active = z-score above about 3 (passing the limit was not always enough); inactive = the rest.

Chain of Endoribonuclease Dicer (Homo sapiens) (Q9UPY3 whole entry, looked up): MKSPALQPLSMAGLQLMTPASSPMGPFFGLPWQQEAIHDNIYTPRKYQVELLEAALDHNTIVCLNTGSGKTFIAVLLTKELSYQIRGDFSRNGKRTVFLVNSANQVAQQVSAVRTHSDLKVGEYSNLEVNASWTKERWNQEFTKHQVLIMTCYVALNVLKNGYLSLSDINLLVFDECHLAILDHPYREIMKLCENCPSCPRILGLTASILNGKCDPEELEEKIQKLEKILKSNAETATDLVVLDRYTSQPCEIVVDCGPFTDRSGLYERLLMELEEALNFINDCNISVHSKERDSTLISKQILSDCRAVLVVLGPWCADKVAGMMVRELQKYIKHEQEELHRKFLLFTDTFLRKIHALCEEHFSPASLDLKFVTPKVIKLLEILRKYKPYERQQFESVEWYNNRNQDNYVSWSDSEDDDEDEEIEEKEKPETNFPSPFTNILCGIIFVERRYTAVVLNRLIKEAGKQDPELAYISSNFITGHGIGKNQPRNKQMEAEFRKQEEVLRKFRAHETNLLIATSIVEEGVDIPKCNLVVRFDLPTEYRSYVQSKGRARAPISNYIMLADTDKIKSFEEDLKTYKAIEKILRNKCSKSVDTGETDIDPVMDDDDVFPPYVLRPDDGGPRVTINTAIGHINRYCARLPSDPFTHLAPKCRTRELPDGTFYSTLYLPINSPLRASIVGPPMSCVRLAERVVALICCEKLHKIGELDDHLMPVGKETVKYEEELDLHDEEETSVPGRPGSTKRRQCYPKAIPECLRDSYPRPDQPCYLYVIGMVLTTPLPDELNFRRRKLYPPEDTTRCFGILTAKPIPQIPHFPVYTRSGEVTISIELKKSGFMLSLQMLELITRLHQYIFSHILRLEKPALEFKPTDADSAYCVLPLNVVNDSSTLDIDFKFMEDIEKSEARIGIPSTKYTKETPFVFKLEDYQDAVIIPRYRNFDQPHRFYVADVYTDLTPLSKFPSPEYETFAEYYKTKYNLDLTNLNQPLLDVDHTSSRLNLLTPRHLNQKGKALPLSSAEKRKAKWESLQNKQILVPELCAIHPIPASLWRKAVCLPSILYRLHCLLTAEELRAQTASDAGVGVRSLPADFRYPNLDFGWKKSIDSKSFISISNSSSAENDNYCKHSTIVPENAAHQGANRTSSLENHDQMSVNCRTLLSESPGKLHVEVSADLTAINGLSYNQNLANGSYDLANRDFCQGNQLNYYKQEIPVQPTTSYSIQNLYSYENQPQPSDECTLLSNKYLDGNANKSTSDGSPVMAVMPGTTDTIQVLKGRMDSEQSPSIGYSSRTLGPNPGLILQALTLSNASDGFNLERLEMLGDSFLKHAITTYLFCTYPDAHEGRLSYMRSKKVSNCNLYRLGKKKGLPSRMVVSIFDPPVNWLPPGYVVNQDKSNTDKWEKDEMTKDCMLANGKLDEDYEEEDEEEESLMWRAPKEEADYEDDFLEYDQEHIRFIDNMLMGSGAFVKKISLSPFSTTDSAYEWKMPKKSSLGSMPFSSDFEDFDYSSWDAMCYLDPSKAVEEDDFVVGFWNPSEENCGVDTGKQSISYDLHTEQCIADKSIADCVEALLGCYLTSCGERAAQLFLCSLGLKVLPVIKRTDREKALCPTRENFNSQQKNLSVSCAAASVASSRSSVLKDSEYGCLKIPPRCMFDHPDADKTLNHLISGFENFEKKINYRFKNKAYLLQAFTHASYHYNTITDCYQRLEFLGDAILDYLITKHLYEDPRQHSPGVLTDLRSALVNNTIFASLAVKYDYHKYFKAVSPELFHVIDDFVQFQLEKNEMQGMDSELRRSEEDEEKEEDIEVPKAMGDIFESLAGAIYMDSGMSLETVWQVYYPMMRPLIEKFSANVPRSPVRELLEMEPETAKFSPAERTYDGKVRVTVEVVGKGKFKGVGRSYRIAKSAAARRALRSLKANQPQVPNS

This assay concerns the target Endoribonuclease Dicer (Homo sapiens) (UniProt Q9UPY3). Briefly: Dicer cleavage of pre-miR-21 blockers – biochemical, cat-ELCCA, chemiluminescence, primary screen (AID 1347074).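 Note: plate controls were vehicle for no effect and no enzyme for full effect; higher signal means more uncleaved substrate so more Dicer inhibition.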 As to conditions: cat-ELCCA pre-miR-21 Dicer processing, at 25 µM, hits give high values.
Consider `O=C1C(=O)N(CCCn2ccnc2)C(c2ccco2)/C1=C(\O)c1ccccc1` (stereo unspecified), for which the z-score was 2.79.
Take `Nc1cccc(-c2cc(-c3ccccc3)nc(-c3cccc(N)c3)n2)c1`: the z-score is 8.06 (active).
The same measure for `Fc1ccc(Nc2nnns2)cc1`: 2.65; for `Cc1ccc(-c2nnc(N3CCOCC3)c3ccccc23)cc1S(=O)(=O)N1CCCCC1`: -4.68; for `COc1ccc(-c2csc3nc(-c4ccccc4F)oc(=O)c23)cc1OC`: 0.98.
Regarding `O=C1c2cccnc2C(=O)N1c1ccc(-c2nc3ccccc3o2)cc1`, the z-score was 2.88.
Turning to `CCCCCc1c(C)nc(N2CCN(Cc3ccc4c(c3)OCO4)CC2)[nH]c1=O`, the z-score was 3.11 (active).
For the compound `Cc1ccc(-c2nnc(Nc3ccccc3)c3ccccc23)cc1S(=O)(=O)NCCO`, the z-score was 0.4.
The same measure for `C1=CC2CC1CC2CN1CCN(Cc2c[nH]c3ccccc23)CC1` (stereo unspecified): 4.79 (active).
The same measure for `COc1nc(NC(=O)NS(=O)(=O)c2ccccc2C(F)(F)F)nc(C23CC4CC(CC(C4)C2)C3)n1`: -0.58; for `O=C1CC(Cc2ccc(Cl)cc2)C(=O)N1c1ccccc1` (stereo unspecified): 0.01.
The same measure for `O=C(CC1(O)C(=O)Nc2ccccc21)c1ccc(F)cc1` (stereo unspecified): -0.42.
Turning to `O=c1[nH]nc(Sc2ncc(Br)cc2[N+](=O)[O-])n1-c1ccc(Cl)cc1`, the z-score was -0.78.
Turning to `O=C(O)C1Nc2ccc(Cl)cc2C2C=CCC12` (stereo unspecified), the z-score is 15.4 (active).
Turning to `O=C(Nc1ccccc1)Nc1ccc(C(F)(F)F)cn1`, the z-score was 0.31.
Consider `O=C(Nc1ccc(F)cc1)Nc1nnc(C2CC2)s1`, for which the z-score was 0.03.
The same measure for `Cc1nn(Cc2ccc(C(=O)NCc3ccccn3)o2)c(C)c1[N+](=O)[O-]`: 1.35.
The same measure for `Cc1nc2ccccc2c2c1C(=O)N(c1ccc(C(=O)OCC(=O)c3ccccc3)cc1)C2=O`: 0.06.
`Nc1nc(/C=C/c2ccc(O)cc2)nc(-c2ccccc2O)n1`: the z-score is 5.62 (active).
The same measure for `N#C/C(=C\N1CCc2ccccc21)C(=O)c1cccc(C(F)(F)F)c1`: -2.08; for `CC(Oc1cccc2c(=O)c3ccccc3oc12)C(=O)O` (stereo unspecified): -0.48.
The same measure for `OCC(O)Cn1c2ccccc2c2ccccc21` (stereo unspecified): -0.45.
The same measure for `Cc1nn2c3c(cnc2c1-c1ccc(F)cc1)C(=O)CC(c1cccc(Cl)c1)C3` (stereo unspecified): 0.34; for `CC(C)=Cc1nc2cccc(F)c2c(=O)o1`: 0.25; for `CC(C)N1CCC(=O)N(c2ccccc2Cl)C1=O`: 5.02 (active).
In the case of `Cc1ccc2nsnc2c1S(=O)(=O)N1CCCC1C(=O)O` (stereo unspecified), the z-score is -1.03.
The same measure for `Cc1cccc(C2C3=C(CCCC3=O)N=C3c4ccccc4C(=O)C32)c1` (stereo unspecified): 2.43; for `COc1ccc(-c2c(C)nn3c2N=C(c2ccccc2)CC3c2ccco2)cc1` (stereo unspecified): -0.12.
The same measure for `CC(C)(C)c1cc2nc(-c3ccc4c(c3)CCC4)cc(C(F)(F)F)n2n1`: -1.01.
The same measure for `O=C(O)C1CC(=O)N(c2cccc(Cl)c2)C1` (stereo unspecified): 8.4 (active); for `Cc1ccccc1CN1C=C(C(N)=O)C(C(F)(F)F)CC1` (stereo unspecified): -0.6; for `COc1ccc(-c2cc(C)nc3nc(N)nn23)cc1`: -1.68.
In the case of `COc1ccccc1C(=O)CC1(O)C(=O)Nc2ccc(Cl)cc21` (stereo unspecified), the z-score was 6.27.
In the case of `O=c1n(Cc2ccccc2)c2ccccc2n1Cc1ccccc1`, the z-score is -0.36.
For `COc1ccc(-c2cnc3cc(-c4ccc(Cl)cc4)nn3c2N)cc1OC`, the z-score is 1.34.
The same measure for `O=C(CSc1nc(-c2ccc(F)cc2)cc(C(F)(F)F)n1)N1CCOCC1`: -0.77; for `CC1(C)N=C(N)N=C(N)N1c1ccccc1C(F)(F)F`: 1.59.
As for `COc1cc(C2C3=C(CC(C)(C)CC3=O)Nc3ncnn32)ccc1OC(C)C` (stereo unspecified), the z-score was 3.67 (active).
The same measure for `COc1cc(C2C3=C(CC(C)(C)CC3=O)NC3=C2C(=O)CC(C)(C)C3)ccc1O`: 1.78; for `CCCCOC(C)n1cc(Br)c(=O)[nH]c1=O` (stereo unspecified): 0.67; for `Nc1nc2c(c(=O)[nH]1)C(c1ccccc1F)CC(=O)N2` (stereo unspecified): -1.01.
`COC(=O)COc1c(C)cc(-c2nn(C)c(=O)c3ccccc23)cc1C`: the z-score was -1.18.
The same measure for `O=C1Nc2ccc(S(=O)(=O)Nc3ccc4oc(=O)sc4c3)c3cccc1c23`: 1.49; for `S=c1[nH]nc(CSCc2nc(-c3ccccc3)cs2)n1-c1ccc(Cl)cc1`: -0.05.
The same measure for `CCOC(=O)/C(C#N)=C/N=C(N/N=C(\C)c1cc2ccccc2o1)SC`: -2.01; for `CSc1scc(NC(=O)Nc2cc(Cl)cc(Cl)c2)c1S(=O)(=O)C(C)C`: 30.2 (active).
The same measure for `CC1CCN(C(=S)NC2CC3CCC2C3)CC1` (stereo unspecified): 2.37; for `O=C(CN1C(=O)c2ccccc2S1(=O)=O)NC1CCCCC1`: 1.13.
Consider `Cn1c(=O)c(C#N)c(O)c2ccccc21`, for which the z-score was 0.83.
The same measure for `CCOC(=O)Cc1csc(NC(=O)Nc2ccccc2)n1`: -0.51; for `O=C1c2ccccc2C(=O)C1c1ccccc1F`: 20.4 (active).
The same measure for `NC(=O)CN1C(=O)C(O)(CC(=O)c2ccc3c(c2)CCCC3)c2ccccc21` (stereo unspecified): -1.03.
As to `N#Cc1cn(Cc2ccccc2Cl)c(=O)[nH]c1=O`, the z-score was 0.24.
The same measure for `Cn1ccnc1SCC(=O)Nc1cccc2nsnc12`: -4.69; for `O=C(NC(=O)c1c(F)cccc1F)Nc1ccc(Br)cc1F`: 0.21.
The same measure for `Oc1c(C(Nc2ccccn2)c2ccncc2)ccc2cccnc12` (stereo unspecified): 1.37; for `Cc1cccn2cc(-c3cccc(S(=O)(=O)N4CCCCC4)c3)nc12`: 0.61; for `COC(=O)C1=C(c2ccccc2)C(c2ccccc2)=C(C(=O)OC)C1=O`: 3.2 (active).
The same measure for `CC(=O)/C(=C\N=S(C)(=O)c1ccc(C)cc1)S(=O)(=O)c1ccc(Cl)cc1` (stereo unspecified): -3.56.
`Cc1nc2cc(-n3c(O)c[nH]c3=O)ccc2s1`: the z-score is 1.96.
As to `CCOC(=O)c1[nH]c2ccc([N+](=O)[O-])cc2c1CCC(=O)O`, the z-score is 0.9.
